Reference: PubChem BioAssay
For some assays here: Measured potencies and affinities stand elsewhere. Activity calls are given as the source filed them. Unless noted, no rule for the calls is given here.

Key:
[1] = antimalarial activity against Dd2 strain (AID 2302;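 active = growth inhibition above 50% at the single 2 µM test dose, taken to imply half-maximal potency below 2 µM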;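 also: 0% = DMSO untreated growth and 100% = chloroquine plus artemisinin killed control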); details: P. falciparum Dd2 in RBCs, LDH growth readout, 72 h; at 2 µM; active compounds read high
[2] = HepG2 cytotoxicity, primary screen, cytotoxicity control for P. falciparum antimalarial project, cell-based, ATP luminescence (AID 2303;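 active = inhibition above 50%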;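 also: 0% = DMSO wells and 100% = digitonin-killed cells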); details: HepG2 viability, 24-48 h, at 10 µM, active compounds read high
[3] = target: L-lactate dehydrogenase (Plasmodium falciparum (isolate CDC / Honduras)) (UniProt Q27743); experiment: PfLDH activity inhibition – cell lysate, 3D7 strain, counter-screen for P. falciparum growth inhibition project (AID 2304);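 also: 0% = vehicle and 100% = reference inhibitor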; details: P. falciparum 3D7 crude extract, LDH APAD/NBT absorbance; at 2 µM; active compounds read high
[4] = inhibition of 3D7 malaria parasite growth – strain 3D7 (AID 2306);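 also: 0% = DMSO wells and 100% = chloroquine plus artemisinin control wells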; details: P. falciparum 3D7 erythrocytic growth, LDH absorbance, 72 h; at 2 µM; active compounds read high
[5] = target: Calcium-dependent protein kinase 1 (Plasmodium falciparum (isolate 3D7)) (UniProt P62344); experiment: PfCDPK1 kinase inhibitors, biochemical, TCAMS library (AID 1159585; cut-off not given, nearly all actives have IC50 up to about 0.98 µM;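 also: inhibitors leave more ATP so luminescence rises with inhibition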); details: recombinant PfCDPK1, Kinase-Glo ATP depletion luminescence
[6] = target: Plasmodium falciparum protein kinase 6 (PK6, PF3D7_1337100) (UniProt Q8IDW1); experiment: PfPK6 kinase inhibitors, biochemical, TCAMS library (AID 1159586); details: recombinant PfPK6, Kinase-Glo ATP depletion luminescence
[7] = target: Protein kinase 7 (PK7), Plasmodium falciparum 3D7 (PF3D7_0213400) (UniProt Q7YTF7); experiment: inhibition of Plasmodium PK7 catalytic activity – biochemical, TCAMS antimalarial set, Kinase-Glo luminescence (AID 1159587); details: recombinant PfPK7, Kinase-Glo ATP depletion luminescence
[8] = target: Calcium-dependent protein kinase 4 (Plasmodium falciparum (isolate 3D7)) (UniProt Q8IBS5); experiment: PfCDPK4 kinase inhibitors, biochemical, TCAMS library (AID 1159588; cut-off not given, nearly all actives have IC50 up to about 0.91 µM); details: recombinant PfCDPK4, Kinase-Glo ATP depletion luminescence
Sequence of Calcium-dependent protein kinase 4 (Plasmodium falciparum (isolate 3D7)) (Q8IBS5 whole entry, looked up): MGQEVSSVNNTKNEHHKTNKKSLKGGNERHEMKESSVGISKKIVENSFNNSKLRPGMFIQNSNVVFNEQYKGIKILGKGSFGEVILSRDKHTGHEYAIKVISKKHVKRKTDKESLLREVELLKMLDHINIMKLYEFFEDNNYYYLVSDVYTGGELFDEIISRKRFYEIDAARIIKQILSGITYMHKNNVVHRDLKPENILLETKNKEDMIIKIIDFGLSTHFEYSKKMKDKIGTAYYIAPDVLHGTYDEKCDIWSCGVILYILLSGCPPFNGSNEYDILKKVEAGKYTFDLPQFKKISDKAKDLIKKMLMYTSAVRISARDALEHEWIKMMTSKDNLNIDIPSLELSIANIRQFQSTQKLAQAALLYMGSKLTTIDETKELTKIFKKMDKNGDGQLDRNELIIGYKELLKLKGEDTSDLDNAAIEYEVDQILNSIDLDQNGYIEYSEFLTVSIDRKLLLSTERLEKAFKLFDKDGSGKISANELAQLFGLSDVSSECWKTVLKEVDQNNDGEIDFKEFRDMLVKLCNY

Sequence of Protein kinase 7 (PK7), Plasmodium falciparum 3D7 (PF3D7_0213400) (Q7YTF7 1-343): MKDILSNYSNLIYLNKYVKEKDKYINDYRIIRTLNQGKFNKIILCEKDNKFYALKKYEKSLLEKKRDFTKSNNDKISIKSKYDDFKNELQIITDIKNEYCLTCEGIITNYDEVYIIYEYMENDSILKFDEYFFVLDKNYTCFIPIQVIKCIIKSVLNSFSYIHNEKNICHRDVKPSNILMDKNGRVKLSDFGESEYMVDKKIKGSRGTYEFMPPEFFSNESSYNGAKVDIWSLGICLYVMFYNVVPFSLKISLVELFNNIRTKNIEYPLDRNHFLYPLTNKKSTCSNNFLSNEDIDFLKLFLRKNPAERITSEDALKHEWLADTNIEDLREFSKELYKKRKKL
Sequence of Calcium-dependent protein kinase 1 (Plasmodium falciparum (isolate 3D7)) (P62344 whole entry, looked up): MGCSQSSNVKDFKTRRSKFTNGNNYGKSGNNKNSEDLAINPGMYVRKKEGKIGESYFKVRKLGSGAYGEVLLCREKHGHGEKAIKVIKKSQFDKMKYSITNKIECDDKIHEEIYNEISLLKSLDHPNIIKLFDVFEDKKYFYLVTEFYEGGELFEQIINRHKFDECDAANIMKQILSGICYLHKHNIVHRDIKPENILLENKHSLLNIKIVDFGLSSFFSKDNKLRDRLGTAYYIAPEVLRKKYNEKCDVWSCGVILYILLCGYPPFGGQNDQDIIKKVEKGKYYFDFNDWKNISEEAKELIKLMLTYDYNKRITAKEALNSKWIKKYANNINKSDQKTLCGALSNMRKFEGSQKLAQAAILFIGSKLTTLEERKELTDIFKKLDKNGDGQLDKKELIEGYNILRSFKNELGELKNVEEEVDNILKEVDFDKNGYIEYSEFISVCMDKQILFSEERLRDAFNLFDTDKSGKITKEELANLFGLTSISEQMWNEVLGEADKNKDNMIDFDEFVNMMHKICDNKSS
Sequence of L-lactate dehydrogenase (Plasmodium falciparum (isolate CDC / Honduras)) (Q27743 whole entry, looked up): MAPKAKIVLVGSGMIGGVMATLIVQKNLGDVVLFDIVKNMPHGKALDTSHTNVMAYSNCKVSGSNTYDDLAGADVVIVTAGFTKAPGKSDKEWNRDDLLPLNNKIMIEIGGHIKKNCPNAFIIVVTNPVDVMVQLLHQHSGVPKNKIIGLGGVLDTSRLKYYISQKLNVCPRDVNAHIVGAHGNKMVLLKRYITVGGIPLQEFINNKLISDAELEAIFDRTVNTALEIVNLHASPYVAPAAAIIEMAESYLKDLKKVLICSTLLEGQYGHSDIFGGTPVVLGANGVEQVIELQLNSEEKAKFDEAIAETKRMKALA
Sequence of Plasmodium falciparum protein kinase 6 (PK6, PF3D7_1337100) (Q8IDW1 1-305): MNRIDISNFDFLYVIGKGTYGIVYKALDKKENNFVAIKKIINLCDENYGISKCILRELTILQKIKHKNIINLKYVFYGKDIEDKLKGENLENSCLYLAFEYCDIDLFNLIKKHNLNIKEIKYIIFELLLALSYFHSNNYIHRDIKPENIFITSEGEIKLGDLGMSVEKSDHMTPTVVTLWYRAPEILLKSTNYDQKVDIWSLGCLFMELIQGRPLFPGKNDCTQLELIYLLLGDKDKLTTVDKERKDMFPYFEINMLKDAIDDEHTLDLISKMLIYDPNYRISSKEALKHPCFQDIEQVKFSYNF

CN(C)CCCOc1ccc(CN2CC[C@H](NC(=O)c3ccc(Cl)c(Cl)c3)C2)cc1Br
active: growth inhibition [4] 101%
inactive: growth inhibition [1] 34% | inhibition [2] 11% | inhibition [3] -2% | outcome [5] | outcome [6] | outcome [7] | outcome [8]

COc1cc2nc(N3CCC(CNC(=O)c4ccc(-c5ccc(C(=O)N(C)C)cc5O)cc4)CC3)nc(N)c2cc1OC
active: growth inhibition [1] 90% | growth inhibition [4] 101%
inactive: inhibition [2] 2% | inhibition [3] 3% | outcome [5] | outcome [6] | outcome [7] | outcome [8]

S=C(NCCCCCN1CCC(c2c[nH]c3ccccc23)CC1)Nc1ccc(Cl)c(Cl)c1
inactive: growth inhibition [1] 31% | inhibition [3] -3% | outcome [5] | outcome [6] | outcome [7] | outcome [8]
active: inhibition [2] 89% | growth inhibition [4] 101%

COc1cc(-c2[nH]c(-c3ccc(OCCN(C)C)cc3)cc2-c2ccncc2)ccc1Cl
active: growth inhibition [4] 93%
inactive: growth inhibition [1] 33% | inhibition [2] 3% | inhibition [3] 1% | outcome [5] | outcome [6] | outcome [7] | outcome [8]

CO/C(=C\C=C\c1cc2cc(Cl)ccc2[nH]1)C(=O)NCCCN1CCN(c2cc(Cl)ccc2OC)CC1
inactive: growth inhibition [1] 21% | inhibition [2] 41% | inhibition [3] -2% | outcome [5] | outcome [6] | outcome [7] | outcome [8]
active: growth inhibition [4] 97%

CC(C)COc1ccc(Cl)cc1Cc1ccc(-c2nc3ccc(C(F)(F)F)cc3[nH]2)o1
active: growth inhibition [1] 51% | growth inhibition [4] 97%
inactive: inhibition [2] 14% | inhibition [3] 5% | outcome [5] | outcome [6] | outcome [7] | outcome [8]

CN1CCN(CCCN(Cc2cccc(-c3ccc(CNCc4ccc5c(c4)OCO5)cc3)c2)C(=O)Nc2ccccc2)CC1
inactive: inhibition [2] 39% | inhibition [3] 4% | outcome [5] | outcome [6] | outcome [7] | outcome [8]
active: growth inhibition [1] 69% | growth inhibition [4] 98%

COC(=O)c1c(NC(=O)c2cccc(C(F)(F)F)c2)sc2c1CCN(Cc1ccccc1)C2
inactive: inhibition [2] 9% | inhibition [3] 0% | outcome [5] | outcome [6] | outcome [7] | outcome [8]
active: growth inhibition [1] 61% | growth inhibition [4] 84%

Cc1cccc2[nH]c(-c3ccc(-c4ccc(NC(=O)Nc5ccc(F)c(F)c5F)cc4)s3)nc12
inactive: inhibition [3] 2% | outcome [5] | outcome [6] | outcome [7] | outcome [8]
active: growth inhibition [1] 99% | inhibition [2] 58% | growth inhibition [4] 100%

Cc1cccc2[nH]c(-c3ccc(-c4ccc(NC(=O)CN5CCN(C)CC5)cc4)cc3)nc12
inactive: inhibition [2] 29% | inhibition [3] 1% | outcome [5] | outcome [6] | outcome [7] | outcome [8]
active: growth inhibition [1] 83% | growth inhibition [4] 100%

CCOc1cc(C(=O)NC2CCN(Cc3ccccc3)C2)ccc1-c1nc2ccc(Cl)cc2[nH]1 (configuration not stated)
inactive: inhibition [2] 7% | inhibition [3] 6% | outcome [5] | outcome [6] | outcome [7] | outcome [8]
active: growth inhibition [1] 60% | growth inhibition [4] 98%

CCCCNC(=O)[C@H](CC1CCCCC1)NC(=O)c1ccc(O)c(-c2cccc(C(F)(F)F)c2)c1
active: growth inhibition [1] 86% | growth inhibition [4] 98%
inactive: inhibition [2] -8% | inhibition [3] 0% | outcome [5] | outcome [6] | outcome [7] | outcome [8]

O=C(/C=C/c1ccc(Cl)c(Cl)c1)NC1CCC(CN2CCC(Cc3cc4ccccc4[nH]3)CC2)CC1 (configuration not stated)
active: growth inhibition [1] 74% | inhibition [2] 99% | growth inhibition [4] 100%
inactive: inhibition [3] -8% | outcome [5] | outcome [6] | outcome [7] | outcome [8]

COc1cccc(CC(=O)N2CCC(n3c(C)nc4ccc(F)cc43)CC2)c1
active: growth inhibition [1] 99% | growth inhibition [4] 100%
inactive: inhibition [2] -8% | inhibition [3] -3% | outcome [5] | outcome [6] | outcome [7] | outcome [8]

O=C(/C=C/c1ccc(Cl)c(Cl)c1)NCCCCCN1CCC(NC(=O)NC2CCCC2)CC1
inactive: growth inhibition [1] 31% | inhibition [2] 21% | inhibition [3] -1% | outcome [5] | outcome [6] | outcome [7] | outcome [8]
active: growth inhibition [4] 99%

CC1CCN(CCCNc2ccc(C(=O)Nc3ccc(C(F)(F)F)cc3)cc2[N+](=O)[O-])CC1
inactive: inhibition [3] -3% | outcome [5] | outcome [6] | outcome [7] | outcome [8]
active: growth inhibition [1] 100% | inhibition [2] 62% | growth inhibition [4] 101%

O=C(NCC1CCN(Cc2cccc(F)c2)C1)c1cc(-c2cccc(C(F)(F)F)c2)cs1 (configuration not stated)
inactive: growth inhibition [1] 10% | inhibition [2] 31% | inhibition [3] -2% | outcome [5] | outcome [6] | outcome [7] | outcome [8]
active: growth inhibition [4] 96%

COc1cccc(C2CCN(CCN3CCC(NC(=O)c4ccc(-c5ccc(C#N)cc5)cc4)CC3)CC2)c1
inactive: growth inhibition [1] 47% | inhibition [2] 28% | inhibition [3] 6% | outcome [5] | outcome [6] | outcome [7] | outcome [8]
active: growth inhibition [4] 98%

CCOC(=O)CCCCOc1c(OC)cc(Cc2cnc(N)nc2N)cc1OC
inactive: growth inhibition [1] 0% | inhibition [2] -8% | inhibition [3] 5% | outcome [5] | outcome [6] | outcome [7] | outcome [8]
active: growth inhibition [4] 95%
